# PMC13494018
# Values without a mark were called inactive. No rule for the calls is given here.
# B1: d8r1_design_ppi_671_dldesign_0_cycle1_af2pred (protein)
# chain: AESYRAAAAAIAQAAADNPAGAADAAAALVAMAKMSSPEKAAAIAEGVEAVAEGAPADVRALLLAAAAEIKAIV
# B2: d8r1_design_ppi_1318_dldesign_0_cycle1_af2pred (protein)
# chain: SAAAAAAARGEAAVASLTATGAAIVAAAKKDPSEAASMVRAVKNLGQAYANRVPPEYAAKVLAVAATYAAQIAAIM
# B3: d8r1_design_ppi_536_dldesign_0_cycle1_af2pred (protein)
# chain: NKDKEIAELLLKLAEAAKEDPEKALKIAEEIEKLGNKEFGGALKTLLELAVAEKGKAGENAKAAAIVLSTSRAEDLLAK
# B4: d8r1_design_ppi_1425_dldesign_0_cycle0_af2pred (protein)
# chain: STESREKALKAISEKSKAKAKKLAAEDPAKGLALAKNAAKSFKDWAKADPETKETAEAQAKEHEALAKEIAAAA
# B5: d6r1_design_ppi_1146_dldesign_0_cycle1_af2pred (protein)
# chain: AEEEAAKLKAQADGLDTIATALIEQAKTGDAAVARGAAAAAVSLAKKAAELYKRAAKLAGDEKFGKEQAKKQKAKAKEAKEVAEKKAA
# B6: d6r1_design_ppi_1153_dldesign_0_cycle0_af2pred (protein)
# chain: TEAAAALLRKTIAALERRVERAPEMSLEEAKALAESAKVLLEAGKAVPEVAAAAEELYKRAEEVAKKKAEEAAA
# B7: d6r1_design_ppi_1013_dldesign_0_cycle0_af2pred (protein)
# chain: SAEVQALLEEARRHIARAQKLLVAGNKEEALKEAEEAKKLAEEAKKLAADDPELAKSAEGLIKLAEAVIESAKA
# B8: d8r1_design_ppi_310_dldesign_0_cycle0_af2pred (protein)
# chain: SRARALASIAALAELAAELAEENPASGAQLGKVVASALAALGLTDEAARVAAASPADLKAVMREVAAAARAAAAALA
# B9: d8r1_design_ppi_509_dldesign_0_cycle1_af2pred (protein)
# chain: KDEHFDKMVEYLKKAQEAYNKAVAAAKAGDADAAKAALAKAQEYYDKAIKEAEKYSPEAGAAMKSTKEKSVAIANAAL
# B10: d8r1_design_ppi_1356_dldesign_0_cycle1_af2pred (protein)
# chain: DPELIARTALSAAVMLEKGVAGTPEAALNAADGSALLLESKAESFGSEELKELAKKAKEAAKKIKADPEAGKKALREVAEELKKLAE
# B11: d8r1_design_ppi_1470_dldesign_0_cycle1_af2pred (protein)
# chain: DAAAQAATALQGAKNALAAADLLEAEGTKGALLAAGSLYIAAGEQLATAYTLLGKPEEGKAVAAELNAKGKALLAAA
# B12: d8r1_design_ppi_167_dldesign_0_cycle1_af2pred (protein)
# chain: SKEERYKKAAEWLAETSKKAIALRKANPAVAPLAIKMHGAAAHAAAALVAGDEEKAEEYKKKSEEYLKEAEAAIA
# B13: d8r1_design_ppi_1425_dldesign_0_cycle1_af2pred (protein)
# chain: SVEERKKRAEAIAKRSRAVARALAAADPARGIALAESAAVSFEKWAELYPEIKEFAEALAAEHRALAAEIRAAA
# B14: d6r1_design_ppi_1169_dldesign_0_cycle1_af2pred (protein)
# chain: ELEEEVERAVEEAREAAERAREAGKANPALAPQLEAVVRFLETAAEYARESGEEGTEALKEAVEAARGMAEAALAA
# B15: d6r1_design_ppi_973_dldesign_0_cycle1_af2pred (protein)
# chain: EQKKAAEEAAKAIKEAAKKAKELGDEATANGLQAIATALKNAVEAGDYKAAAELAKIGAAQAATLPELAPLAKKIEKLAKKIEE
# B16: d8r1_design_ppi_1447_dldesign_0_cycle1_af2pred (protein)
# chain: SEAEDIASFARMATTAAASAAKKDIASAKTLMDAVAKLPGAAAHVTAAGNAAIAAAATVDPARAAELAAYLAARLAAL
# B17: d8r1_design_ppi_509_dldesign_0_cycle0_af2pred (protein)
# chain: SDEKWAAAAAHMGAAQKAADAAVAAAAAGNTAAAKAAQAEAAAHYDKAAEEAKEYSPEAGAAMKSTREATVALINAKL
# B18: d8r1_design_ppi_139_dldesign_0_cycle1_af2pred (protein)
# chain: AKLIEELKKEAKAVKELAKKGAPAEELDAAVKKLGEAMTKLAKAMATMSPEEKAKARAALAEAAKAAIEAGEVAEKLRAA
# B19: d6r1_design_ppi_1056_dldesign_0_cycle0_af2pred (protein)
# chain: AAAAAAAAQAETDALADEARELAAKAAEKIDPEKGALLKELTDYYAAKARSGTDEAGRTGLRALLSAARNIVS
# B20: d6r1_design_ppi_1088_dldesign_0_cycle1_af2pred (protein)
# chain: GQAGTAKALINMARIGAKLGEEAYEVLKTIFETLANMIADPAWAEGGRAAREAIYAITMEIDPELAKRVLEEVE
# B21: d6r1_design_ppi_1068_dldesign_0_cycle0_af2pred (protein)
# chain: MAAELTAKAQEAVERAAAAEAAGLKEAATLYLKAAAYYHAGAVNPATAAENAAKGEEYLAQAEALEKAAA
# B22: d6r1_design_ppi_1033_dldesign_0_cycle1_af2pred (protein)
# chain: AAEEEAKNAQVRQLAAQAFSYNLLADAAKQLAAAKGPEYEAKAKEYQAKAAAYKAEAEALNPEVFAAALAEVQAKYDAAL
# B23: d6r1_design_ppi_1028_dldesign_0_cycle0_af2pred (protein)
# chain: AAAIAATKAELAKGKALLAKAKAAPAAAWNEALAAELRAAANALNRAATALLAAGGDTALAVEATETAVELLKAAGEINRA
# B24: d8r1_design_ppi_869_dldesign_0_cycle0_af2pred (protein)
# chain: SEDAQSAVRFAQNTLETAKRKAAEDPARGRQIAANLATAAATAAAKFAGLPEAATLKALQAQAAALAAALA
# B25: d6r1_design_ppi_1068_dldesign_0_cycle1_af2pred (protein)
# chain: APAVLLAQAQKSAELALKALELGYNEAAVLFLQAASYFFAGAVNPATAATYAAKGVELIEKGLALLKAAS
# B26: d8r1_design_ppi_530_dldesign_0_cycle0_af2pred (protein)
# chain: AAALAAALAAAAEAAAAAEAEAVAAAVSETVAAAARAAIKSFESGANKELAKQAMAAASAAGAAMKAGDTAAAQQYAAQTQALVAQIA
# B27: d6r1_design_ppi_1105_dldesign_0_cycle1_af2pred (protein)
# chain: AEKERLKEAAKRSAEKARELAKAGYALGAKAAILAAVRAAKEAGDAELVKEVLEVAKEAAKHPEVKPALEEAKKALEEVKK
# B28: d8r1_design_ppi_1324_dldesign_0_cycle1_af2pred (protein)
# chain: AAAKLAALKKEIKALIGAAAAYQIAKDSSKLDEYVAKANKLIALADKDPVAAAKETAKLAEEAGDEETAKKAKEAAKEAKKL
# B29: d6r1_design_ppi_1193_dldesign_0_cycle1_af2pred (protein)
# chain: MEELKKLKEEAEKLFQKARDIMPQAVKAGNEAVSKVVEAQKYATEAAKLAKEGGDLEEAKKKYEKAKKYYEEALKLIAA
# B30: d8r1_design_ppi_482_dldesign_0_cycle0_af2pred (protein)
# chain: STTDEMIEKIAKAAQEAMKLAKEGKYEEAYALLKKMAEEAAKVSESLGALAKGVAEAMKNWIDKYKAEKA
# B31: d8r1_design_ppi_869_dldesign_0_cycle1_af2pred (protein)
# chain: SEEAQAAVRFARNLLEVARLRAEEDPARGRAIAANLEVAARTLAEKHAGLPEAEELRRLAAEAAALAAELA
# B32: d6r1_design_ppi_1061_dldesign_0_cycle1_af2pred (protein)
# chain: AAAALAAAAAIAATLLAAGKAGDAATAAAALYGAALVLALADPAYAEVYDAVARAVSPAARAAGGAAAIALLAAAQA
# B33: d8r1_design_ppi_1265_dldesign_0_cycle1_af2pred (protein)
# chain: SENEEAAKALTRAAEAAARYLAEKYGELAKEAAKLIAKAAEADAETAVKYLEEAVKLLDEAGKKTGATKETDALKAMAEKAAELKKA
# B34: d8r1_design_ppi_286_dldesign_0_cycle1_af2pred (protein)
# chain: SNEEKAEDLRFMARAVLGVGATASAAETAAFLNDVAAAAARLDPEAGAAVAAIGAAAAASGDAKAAAKAAAAVLEAAAEEFL
# B35: d6r1_design_ppi_1193_dldesign_0_cycle0_af2pred (protein)
# chain: EEERQQLLAEAEALFARANALLPAAAAAGSEATALVVESLEYASKAARLAREGGDLEEAQKLLEKAKKYLAEAEKLIAA
# B36: d6r1_design_ppi_1117_dldesign_0_cycle0_af2pred (protein)
# chain: SQQQTQQAQQQAQATIAQTQAARDELKKLAADPEARAAAESAAQQLAVAQDLNASGTLVGAQAALAMAQQALAVATATLAKAKAA
# B37: d6r1_design_ppi_1043_dldesign_0_cycle1_af2pred (protein)
# chain: AQASIQRGAQAANALMAAAAGYYAKKYKGPLGEKAKAAADQAAALAAQSAANPATAQANAQQASALLDELLKEVKAYEE
# B38: d8r1_design_ppi_134_dldesign_0_cycle1_af2pred (protein)
# chain: AAAEAAREAVRAAAAAAREAAAKMSPSKAKAVESIVERTTRVADELIAAGDYRTAVRAAASAEAAAKTLLEVDK
# B39: d8r1_design_ppi_1339_dldesign_0_cycle1_af2pred (protein)
# chain: AEAWLAEIREIVSRAVEAAQAGDVETLEAAVEEARALAERAPPEVRPAAENAAAFNQLLLELTKERLAEKA
# Chain of PDL1, Q9NZQ7 (Q9NZQ7 whole entry): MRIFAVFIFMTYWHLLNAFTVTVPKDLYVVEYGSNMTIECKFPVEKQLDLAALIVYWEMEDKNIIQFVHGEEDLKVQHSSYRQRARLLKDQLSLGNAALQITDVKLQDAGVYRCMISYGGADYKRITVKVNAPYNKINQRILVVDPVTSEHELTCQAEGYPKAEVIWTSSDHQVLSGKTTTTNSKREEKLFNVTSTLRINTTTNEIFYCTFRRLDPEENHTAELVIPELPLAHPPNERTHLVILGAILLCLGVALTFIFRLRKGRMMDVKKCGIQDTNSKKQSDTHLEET
# Chain of CD276, Q5ZPR3 (Q5ZPR3 whole entry): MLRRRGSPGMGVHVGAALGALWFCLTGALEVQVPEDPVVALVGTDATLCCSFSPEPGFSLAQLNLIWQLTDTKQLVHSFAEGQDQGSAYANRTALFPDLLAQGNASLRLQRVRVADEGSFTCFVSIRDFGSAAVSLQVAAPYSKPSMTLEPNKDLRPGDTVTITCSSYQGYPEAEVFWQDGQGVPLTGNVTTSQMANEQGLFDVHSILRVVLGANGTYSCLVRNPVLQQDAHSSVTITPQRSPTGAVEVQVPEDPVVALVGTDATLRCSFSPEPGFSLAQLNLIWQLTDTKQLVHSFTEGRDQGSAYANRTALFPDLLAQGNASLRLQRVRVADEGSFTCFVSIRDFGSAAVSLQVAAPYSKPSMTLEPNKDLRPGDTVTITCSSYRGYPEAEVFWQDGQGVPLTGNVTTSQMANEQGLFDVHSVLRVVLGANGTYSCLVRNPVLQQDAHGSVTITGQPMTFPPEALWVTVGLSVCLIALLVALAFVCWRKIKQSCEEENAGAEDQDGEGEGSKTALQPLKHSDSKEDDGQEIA
Binder,"binding in a display sort (PDL1, Q9NZQ7)","binding in a display sort (CD276, Q5ZPR3)"
B1,not found,–
B2,binds (active),–
B3,not found,–
B4,not found,–
B5,–,not found
B6,–,not found
B7,–,not found
B8,not found,–
B9,not found,–
B10,not found,–
B11,not found,–
B12,not found,–
B13,not found,–
B14,–,not found
B15,–,not found
B16,not found,–
B17,not found,–
B18,not found,–
B19,–,not found
B20,–,not found

Binder,"binding in a display sort (PDL1, Q9NZQ7)","binding in a display sort (CD276, Q5ZPR3)"
B21,–,not found
B22,–,not found
B23,–,binds (active)
B24,not found,–
B25,–,not found
B26,not found,–
B27,–,not found
B28,not found,–
B29,–,not found
B30,not found,–
B31,binds (active),–
B32,–,not found
B33,binds (active),–
B34,binds (active),–
B35,–,not found
B36,–,not found
B37,–,not found
B38,binds (active),–
B39,binds (active),–
